Screening data (PubChem)
Most compounds without a hit are left out; they make up all but 10% or so of the library.
BAZ2B inh = blocks human BAZ2B; Q9UIF8; AlphaScreen BAZ2B-H3K14Ac peptide displacement; AID 504333; 360,000 compounds, 4.4% hits; Potency, µM (doses to about 114 µM), without a hit: at the top dose activity change, negative = inhibition, hits mostly inhibitors; note: potency is the fitted concentration of half-maximal effect; % is set by controls: 0 for no effect and ±100 for the full control effect; nearly all actives have a fitted effect of over 60% in size
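AlphaScreen displacement: compounds (up to 110uM) incubated 30 min at room temperature with a preformed 50 nM BAZ2B/50 nM biotinylated H3K14Ac peptide complex in PBS pH 7.4 with Tween-20. Donor and acceptor beads at 10 ug/mL final added, 20 min light-protected before reading.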
G9a inh = inhibitors of human histone lysine methyltransferase G9a; AID 504332; Potency, µM (titrated, usually from 102 µM), inactives show top-dose activity, negative = inhibition, actives largely listed as inhibitors; G9a H3K9 monomethylation, AlphaScreen, 2 h; 350,000 compounds, 8.8% hits; note: potency is the fitted concentration of half-maximal effect; % is set by controls: 0 for no effect and ±100 for the full control effect; nearly all actives have a fitted effect of over 75% in size
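Quantitative HTS format: methyltransferase activity on a biotin-tagged H3K9 peptide is measured by AlphaScreen, using a rabbit anti-monomethyl-H3K9 antibody with streptavidin donor and anti-IgG acceptor beads. Final levels are 20 nM enzyme, 500 nM peptide, 20 uM SAM; 2 h RT.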
CtBP-E1A blk = blocks the CtBP interaction with E1A; AlphaScreen GST-E1A/His-CtBP binding, 1536-well; stronger effect = lower value; activity change, % (no concentration beside the values); 340,000 compounds, 0.49% hits; in the data active = activity change below about -65%; inconclusive = mostly about -30% to -63%; note: % is set by controls: 0 for no effect and ±100 for the full control effect
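GST-E1A and His-tagged CtBP (125 nM each as 5X stock) were preincubated with pin-transferred compound for 2 h at 37 °C in the dark, then glutathione donor and nickel acceptor beads were added for 1 h before AlphaScreen reading.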
Six1-Eya2 inh = inhibitors of human Six1/Eya2 interaction. AlphaScreen GST-Six1/His-Eya2 binding, biochemical; stronger effect = lower value. activity change, % (concentration not given with the values). 360,000 compounds, 0.56% hits; in the data active = activity change below about -65%; inconclusive = mostly about -30% to -63%; note: % is set by controls: 0 for no effect and ±100 for the full control effect
Target sequence (O00167 whole entry, looked up): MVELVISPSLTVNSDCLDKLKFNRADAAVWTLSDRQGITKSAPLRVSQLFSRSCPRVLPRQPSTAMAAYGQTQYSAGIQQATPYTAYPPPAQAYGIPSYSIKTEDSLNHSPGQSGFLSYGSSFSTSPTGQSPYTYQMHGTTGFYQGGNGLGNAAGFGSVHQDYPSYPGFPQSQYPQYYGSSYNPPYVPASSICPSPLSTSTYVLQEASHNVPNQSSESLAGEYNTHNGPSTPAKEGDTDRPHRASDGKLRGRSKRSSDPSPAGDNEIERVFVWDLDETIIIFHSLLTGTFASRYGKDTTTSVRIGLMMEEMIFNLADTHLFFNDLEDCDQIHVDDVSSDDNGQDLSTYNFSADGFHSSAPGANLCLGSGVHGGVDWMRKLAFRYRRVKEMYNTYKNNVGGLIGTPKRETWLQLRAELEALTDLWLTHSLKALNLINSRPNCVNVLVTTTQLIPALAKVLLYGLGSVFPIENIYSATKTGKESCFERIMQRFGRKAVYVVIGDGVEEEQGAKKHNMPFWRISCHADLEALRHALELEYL
Target sequence (Q15475 whole entry, looked up): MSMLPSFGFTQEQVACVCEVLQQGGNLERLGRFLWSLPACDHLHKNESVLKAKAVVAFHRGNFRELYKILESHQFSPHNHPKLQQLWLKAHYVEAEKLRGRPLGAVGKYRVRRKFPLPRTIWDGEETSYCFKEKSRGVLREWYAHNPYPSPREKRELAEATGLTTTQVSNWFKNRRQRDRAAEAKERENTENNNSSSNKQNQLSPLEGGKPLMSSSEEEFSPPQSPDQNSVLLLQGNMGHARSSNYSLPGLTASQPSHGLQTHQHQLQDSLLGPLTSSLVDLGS
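Six1/Eya2 binding was read as AlphaScreen signal after compounds were pinned into GST-Six1 plus His-tagged Eya2 (5X stock 250/500 nM) in pH 8.0 Tris/NaCl/TCEP buffer, beads added, then incubated 1 h, 37 C, dark.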
HP1b chromo inh = HP1-beta chromodomain-methylated histone interaction inhibition; P83916; AlphaScreen HP1-beta / biotin-H3K9me3 peptide binding; Potency, µM (highest dose often 114 µM), inactives show top-dose activity change, negative = inhibition, hits mostly inhibitors; 390,000 compounds, 0.56% hits; AID 540317; note: potency is the fitted concentration of half-maximal effect; nearly all actives have a fitted effect of over 70% in size
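AlphaScreen: HP1-beta (50 nM) preformed 30 min with biotin-H3(1-18)K9me3 peptide (50 nM) in PBS pH 7.4, 0.01% Tween-20. Compound added for 30 min at RT, then streptavidin donor/nickel chelate acceptor beads (10 ug/mL) for 30 min.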
JMJD2A Tudor = JMJD2A Tudor domain (human) inhibition | 390,000 compounds, 4.4% hits | Potency, µM (top dose mostly 114 µM), for the others: at the top dose activity change, negative = inhibition, usual class: inhibitors | AlphaScreen JMJD2A-Tudor / H3K4me3 peptide binding | O75164; note: potency is the fitted concentration of half-maximal effect; % is set by controls: 0 for no effect and ±100 for the full control effect; nearly all actives have a fitted effect of over 50% in size
Starred values were filed as active, the others as inactive; ? = inconclusive; · = no result shown; [ ] = dose if it differs, or a comment. Unless noted, calls come from the whole dose curve; as a rule, active = well fitted inhibition curve with a large enough effect; inconclusive = small, poorly fitted or top-dose-only effect; inactive = no such curve, though single readings can be large or run the other way.

SMILES | BAZ2B inh | G9a inh | CtBP-E1A blk | Six1-Eya2 inh | HP1b chromo inh | JMJD2A Tudor
N#Cc1c(-c2ccccc2)cc(C2CC2)nc1SCC(=O)c1cccs1 | 4% | 50% | 3 | 13 | 44% | -1%
Cc1ccc(CNc2nc3ccc(C)cc3n3cnnc23)cc1 | -3% | 50µM* | 0 | 1 | 10% | -36%
CCOC(=O)CSc1ccc2nnc(-c3cccs3)n2n1 | 5% | 10µM* | -12 | -28 | 39% | -35%
Cc1ccccc1C(=O)NC(=S)NCC(=O)c1ccccc1 | 8% | -5% | -4 | -3 | 5% | 0%
COc1cc(C(=O)O/N=C2\C=CC(=O)C(C)=C2)cc(OC)c1OC | -33% | 14µM* | -3 | -1 | 22% | -20%
O=C(N/N=C/c1c[nH]c2ccccc12)C1CC1c1ccccc1 (centres undefined) | -27% | ? | 5 | -15 | 6% | -33%
N#CCC(=O)NNC(=S)NC(=O)C(c1ccccc1)c1ccccc1 | -7% | -5% | -16 | -29 | 38% | -14%
CC(C)(C)OC(=O)N1CCC(c2c(C(=O)NC3CCN(Cc4ccccc4)CC3)cnn2-c2cccc(F)c2)CC1 | 3%[57.1 µM] | -25%[59 µM] | · | · | 10% | -21%
O=C(CCCN1C(=O)/C(=C/c2ccco2)SC1=S)Nc1cccc(C(=O)O)c1 | 45µM* | · | -6 | -27 | ? | ?
Nc1nccnc1C(=O)OCC(=O)c1ccc[nH]1 | -1% | 50µM* | -3 | 2 | 6% | -16%
CCN1CCN(c2cc(C)c3cc(NC(=S)N(C)Cc4ccccc4)ccc3n2)CC1 | -33% | ? | -11 | -9 | 13% | ?
O=C(CNC(=O)c1ccccc1)OC(C(=O)Nc1ccc2c(c1)OCO2)c1ccccc1 (centres undefined) | · | · | · | · | · | -27%
N#Cc1ccccc1S(=O)(=O)N1CCN(c2nc(-c3cccnc3)nc3ccccc23)CC1 | 14% | 50µM* | -2 | -9 | 12% | ?
O=C(CCNC(=O)c1ccc(Cl)cc1)Nc1ncccc1O | 79µM* | 13% | -28 | -8 | 26% | -24%
Cc1ccnc(SCC(=O)Nc2sccc2C#N)n1 | 50µM* | -32% | -2 | -8 | 28% | -34%
Fc1ccccc1COc1ccc(Br)cc1CNCc1ccncc1 | -13% | ? | -3 | 0 | 40% | -16%
O=C(c1ccc(Br)cc1)N1CCN(Cc2ccccc2)CC1 | 5% | -5%[0.501 µM] | -1 | -20 | 29% | -13%
CCc1ccc(NC(=O)c2cnn(-c3c(C)cccc3C)c2C2CCN(C(=O)OC(C)(C)C)CC2)cc1 | 4%[57.1 µM] | -7%[59 µM] | · | · | 18% | -18%
Cc1ccc(NC(=O)CSc2nc(-c3ccccc3Cl)nc3cc(=O)[nH]n23)c(C)c1 | 89µM* | -8%[59 µM] | · | · | 3% | -13%
COc1cc(Cl)c(C)cc1NC(=O)COC(=O)CCc1nc2ccccc2c(=O)[nH]1 | 8% | 13µM* | -25 | -2 | 22% | -12%
COc1ccccc1N1CCN(CC(O)COc2c(OC)cccc2OC)CC1 (centres undefined) | -35% | 14µM* | 0 | -7 | 18% | -18%
COc1cccc(CN(C)CC(=O)Nc2sc3c(c2C#N)CCC3)c1OC | 79µM* | -33% | 2 | -4 | 40% | -8%
O=C(CSc1ccc2c(c1)OCCO2)Nc1ccc(Br)cn1 | 6% | 45µM* | -3 | -1 | 57% | 8%
COc1ccc(C(=O)CN2CCN(S(=O)(=O)c3ccc(F)cc3)CC2)cc1 | 3% | ? | · | · | 29% | -6%
CC(=O)Nc1ccc(NC(=O)C2CC(=O)N(Cc3ccco3)C2)cc1 (centres undefined) | 1% | 16µM* | 5 | -8 | 44% | -9%
Cc1ccc(OCCCCCCN2CCNCC2)cc1 | · | · | -12 | -3 | 5% | -17%
Cc1cc(-c2ccccc2)nc(N/N=C/c2ccc(O)cc2)n1 | -31% | 2%[0.501 µM] | -16 | -17 | 13% | -25%
